PubChem BioAssay AID651605 (National Center for Advancing Translational Sciences (NCATS), 2012)
Values joined by “and” are separate entries in the source; they are usually repeats but may differ in a detail not shown here. Equal entries are not always repeated. Records with an inconclusive call do not appear. Active and inactive are the calls of the source. The call rests on the fitted dose curve; in most records, active means well fitted inhibition curve with a large enough effect; inconclusive means small, poorly fitted or top-dose-only effect; inactive means flat fitted curve, though single readings scatter.

These molecules were tested against Ubiquitin carboxyl-terminal hydrolase 1 (Homo sapiens) (UniProt O94782) (assay: Inhibitors of USP1/UAF1: SAR in Primary Assay). Conditions: Recombinant USP1/UAF1, Ub-Rhodamine cleavage fluorescence; series mostly up to 57.1 µM.
Ubiquitin carboxyl-terminal hydrolase 1 (Homo sapiens), sequence (O94782 whole entry, looked up): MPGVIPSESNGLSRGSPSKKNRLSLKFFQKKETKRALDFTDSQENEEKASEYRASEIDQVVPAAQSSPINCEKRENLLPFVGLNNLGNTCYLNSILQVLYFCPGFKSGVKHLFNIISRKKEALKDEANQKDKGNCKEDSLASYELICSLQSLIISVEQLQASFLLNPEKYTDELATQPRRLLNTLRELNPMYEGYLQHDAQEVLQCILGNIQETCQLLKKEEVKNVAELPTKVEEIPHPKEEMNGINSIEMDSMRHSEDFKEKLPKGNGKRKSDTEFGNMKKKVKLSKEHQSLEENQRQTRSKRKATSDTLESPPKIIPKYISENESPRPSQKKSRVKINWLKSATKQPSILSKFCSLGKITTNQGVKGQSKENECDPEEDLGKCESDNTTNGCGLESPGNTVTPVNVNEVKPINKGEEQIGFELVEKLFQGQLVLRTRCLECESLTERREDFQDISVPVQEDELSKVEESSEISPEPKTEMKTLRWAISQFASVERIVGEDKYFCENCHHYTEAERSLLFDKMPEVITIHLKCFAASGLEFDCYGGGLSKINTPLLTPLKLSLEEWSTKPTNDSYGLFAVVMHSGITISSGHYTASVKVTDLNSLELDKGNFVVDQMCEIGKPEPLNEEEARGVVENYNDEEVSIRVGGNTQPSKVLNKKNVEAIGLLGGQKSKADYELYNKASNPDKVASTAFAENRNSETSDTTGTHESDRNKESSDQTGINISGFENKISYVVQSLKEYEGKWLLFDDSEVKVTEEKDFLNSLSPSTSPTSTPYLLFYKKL
Description: Deubiquitinating enzymes (DUBs) are a class of enzymes that can cleave isopeptide bond formed between the C-terminal carboxylate of ubiquitin and a lysine side-chain amino group on the target protein. Among them, ubiquitin specific proteases (USPs) constitute the largest DUB family. Human USPs are emerging as promising targets for pharmacological intervention because of their connection to a number of human diseases, including prostate, colon and breast cancer (1, 2), pediatric acute lymphoblastic leukemia (3), and familial cylindromatosis (4). The advantage of inhibiting USPs lies in the potential specificity of therapeutic intervention that can lead to better efficacy and reduce nonspecific side effects. In a collaboration between the University of Delaware and the NIH Chemical Genomics Center, a high-throughput screen assay was developed to screen for USP1/UAF1 inhibitors (5). This assay was used to test the analogs that were synthesized based on SAR around the original hit. NIH Chemical Genomics Center [NCGC] NIH Molecular Libraries Probe Centers Network [MLPCN] MLPCN Grant: DA030552-01 Assay Submitter (PI): Zhihao Zhuang, University of Delaware 1. Priolo, C., et al. (2006) The isopeptidase USP2a protects human prostate cancer from apoptosis. Cancer Res 66, 8625-8632 2. Popov, N., et al. (2007) The ubiquitin-specific protease USP28 is required for MYC stability. Nat Cell Biol 9, 765-774 3. De Pitta, C., et al. (2005) A leukemia-enriched cDNA microarray platform identifies new transcripts with relevance to the biology of pediatric acute lymphoblastic leukemia. Haematologica 90, 890-898 4. Kovalenko, A., et al. (2003) The tumour suppressor CYLD negatively regulates NF-kappaB signalling by deubiquitination. Nature 424, 801-805 5. Chen, J., et al. (2011) Selective and cell-active inhibitors of the USP1/ UAF1 deubiquitinase complex reverse cisplatin resistance in non-small cell lung cancer cells. Chem Bio 18(11):1390-400.
3 microliters of reagents (buffer in columns 3 and 4 as negative control and 1nM USP1/UAF1 complex in columns 1, 2, and 5-48) are dispensed into Greiner black solid bottom 1536-well assay plates. Compounds are then transferred via Kalypsys pin tool equipped with 1536-pin array (10nl slotted pins, V&P Scientific, San Diego, CA). Following an incubation step of 15 min at room temperature, 1ul of Ub-Rho substrate (150nM final concentration) is added to initiate the reaction. The plates are immediately centrifuged at 1000 rpm for 15 seconds, and subsequently transferred to a ViewLux high-throughput CCD imager (PerkinElmer) wherein kinetic measurements of fluorescence are acquired using 480 nm excitation/540 nm emission filter set (6 reads every 60 seconds, see Table 1). All reagents are diluted in an assay buffer consisting of 50mM HEPES (pH 7.8), 0.5mM EDTA, 0.1 mg/ml BSA, 1mM TCEP, and 0.01% Tween-20.
`Cc1cnc(-c2ccccc2C(C)C)nc1NCc1ccc(C#N)cc1` was tested, and the Potency was 482 nM (active). With `CC(C)c1ccccc1-c1nccc(NCc2ccc(-c3cccnc3)cc2)n1` the Potency was 121 nM (active). In the case of `Cc1nc(NCc2ccc(-c3cccnc3)cc2)c2ccccc2n1`, the Potency is reported as “inactive”. In the case of `FC(F)(F)c1ccccc1-c1nc(NCc2ccc(-c3cccnc3)cc2)c2[nH]cnc2n1`, the Potency is reported as 607 nM (active). In the case of `FC(F)(F)c1ccccc1-c1nc(NCc2ccc(-c3cccnc3)cc2)c2ccccc2n1`, the Potency is reported as 607 nM (active). `CC(C)c1ccccc1-c1ncc(F)c(NCc2ccc(-n3ccnn3)cc2)n1` was tested, and the Potency was 17.1 nM (active). `Cc1cccc(C(CO)Nc2nc(-c3ccccc3C(C)C)ncc2C)c1` (stereo not given) was tested, and the Potency was 1080 nM (active). `CC(C)c1ccccc1-c1ncc(F)c(NCC2CCN(c3cccnc3)CC2)n1` was tested, and the Potency was 96.1 nM (active). With `COc1cnc(-c2ccccc2C(C)C)nc1NCc1ccc(-c2cccnc2)cc1` the Potency was 42.9 nM (active). `CC(C)c1ccccc1-c1nc2c(c(NCc3ccc(-c4cccnc4)cc3)n1)CNC2` was tested, and the Potency was 1520 nM (active). For `Cc1ccc(-c2ccc(CNc3nc(-c4ccccc4C(C)C)nc4ccccc34)cc2)cn1`, the Potency was 136 nM (active). In the case of `Cc1ccc(-c2ccc(C(C)Nc3nc(-c4ccccc4C(C)C)ncc3C)cc2)cn1` (stereo not given), the Potency is reported as 341 nM (active). In the case of `N#Cc1cccc(-c2ccc(CNc3nc(-c4ccccc4C(F)(F)F)nc4ccccc34)cc2)c1`, the Potency is reported as 2710 nM (active). In the case of `Cc1ccc(N2CCC(CNc3nc(-c4ccccc4C(C)C)ncc3F)CC2)cn1`, the Potency is reported as 96.1 nM (active). For `CC(C)c1ccccc1-c1nc(NCc2ccc(-c3cccnc3)cc2)c2[nH]cnc2n1`, the Potency was 121 nM (active). In the case of `Cc1cnc(-c2ccccc2C(C)C)nc1NCc1ccc(-c2cccnc2)cc1`, the Potency is reported as 68.1 nM (active). `Cc1cnc(-c2ccccc2C2CC2)nc1NCc1ccc(-c2cccnc2)cc1` was tested, and the Potency was 341 nM (active). `Cc1cnc(-c2ccccc2C(F)(F)F)nc1NCc1ccc(-c2cccnc2)cc1` was tested, and the Potency was 271 nM (active). `CC(C)c1ccccc1-c1nc(NCc2ccc(-c3cccnc3)cc2)c2sccc2n1` was tested, and the Potency was 121 nM (active). In the case of `Cc1cnc(-c2ccccc2C(C)C)nc1NCC1CCN(c2cccnc2)C1` (stereo not given), the Potency is reported as 429 nM (active). In the case of `Cc1cnc(-c2ccccc2CO)nc1NCC1CCN(c2cccnc2)CC1`, the Potency is reported as 7640 nM (active). `CC(C)c1ccccc1-c1ncc(N(C)C)c(NCc2ccc(-c3cccnc3)cc2)n1` was tested, and the Potency was 152 nM (active). In the case of `CSc1ccccc1-c1ncc(C)c(NCc2ccc(-c3cccnc3)cc2)n1`, the Potency is reported as 541 nM (active). In the case of `CC(C)c1ccccc1-c1nc(NCc2ccc(-c3cccnc3)cc2)c2cccn2n1`, the Potency is reported as 215 nM (active). In the case of `FC(F)(F)c1ccccc1-c1nc(NCC2CCN(c3cccnc3)CC2)c2ccccc2n1`, the Potency is reported as 607 nM (active). In the case of `CC(C)c1ccccc1-c1nc(NCc2ccc(-c3cccnc3)cc2)c2ccsc2n1`, the Potency is reported as 242 nM (active). For `CC(C)c1ccccc1-c1nc(NCc2ccc(-c3cccnc3)cc2)c2ccccc2n1`, the Potency was 152 nM (active). `Cc1cnc(-c2ccccc2C(C)C)nc1NCc1ccc(-c2cn[nH]n2)cc1` was tested, and the Potency was 242 nM (active). In the case of `CC(C)c1ccccc1-c1ncc(F)c(NCc2ccc(-c3cccnc3)s2)n1`, the Potency is reported as 242 nM (active). `CC(C)c1ccccc1-c1ncc(N)c(NCc2ccc(-c3cccnc3)cc2)n1` was tested, and the Potency was 271 nM (active). `Fc1cc(Cl)cc(-c2ccc(CNc3nc(-c4ccccc4C(F)(F)F)nc4ccccc34)cc2)c1` was tested, and the Potency was 2410 nM (active). With `FC(F)(F)c1cc(-c2ccc(CNc3nc(-c4ccncc4)nc4ccccc34)cc2)ccn1` the Potency was 19200 nM (active). With `CC(C)c1ccccc1-c1nc2c(c(NCc3ccc(-c4cccnc4)cc3)n1)CCC2` the Potency was 136 nM (active). For `COc1ccccc1-c1ncc(C)c(NCc2ccc(-c3cccnc3)cc2)n1`, the Potency was 764 nM (active). For `CC(C)c1ccccc1-c1nc(NCC2CCN(c3cccnc3)CC2)c2ccccc2n1`, the Potency was 85.7 nM (active). For `FC(F)(F)c1ccccc1-c1nc(NCC#Cc2cccnc2)c2ccccc2n1`, the Potency was 4.82 µM (active) and 7.64 µM (active). `Cc1cnc(-c2ccccc2C(C)C)nc1NCc1cccnc1` was tested, and the Potency was 2150 nM (active). For `Fc1cnc(-c2ccccc2C(F)F)nc1NCc1ccc(-n2ccnn2)cc1`, the Potency was 1210 nM (active). For `CC(Nc1nc(-c2ccccc2C(F)(F)F)nc2ccccc12)c1ccc(-c2ccncc2)cc1` (stereo not given), the Potency was 5410 nM (active). In the case of `Cc1cc(NCc2ccc(-c3cccnc3)cc2)nc(-c2ccccc2C(C)C)n1`, the Potency is reported as 482 nM (active).
